From ChEMBL document CHEMBL4513216, “Probing the Open Global Health Chemical Diversity Library for Multistage-Active Starting Points for Next-Generation Antimalarials” (ACS Infect Dis, 2020)
Screen size: about 68,000 compounds; about 2,700 (4%) showed an effect of 50% or more. Only a selection was taken, and strong results are over-represented in it overall.

system: Plasmodium berghei; test: Screen against P. berghei liver stage (PbLuc), transformed with Luciferase, at 2uM; type: functional, HepG2; details: tested at 2 uM

Compared with CCN(CC)C(=O)[C@@H]1C[C@H](n2cc(-c3cccc(OC)c3)nn2)CN1, CCN(CC)C(=O)[C@@H]1C[C@@H](n2cc(-c3cccc(OC)c3)nn2)CN1 is higher in INHIBITION: 36.28% for the first, 57.75% for the second.

First: CCN(CC)C(=O)[C@@H]1C[C@@H](n2cc(-c3ccccn3)nn2)CN1
Second: CCn1ccnc1CN(C)CC1CCCN1c1cccnn1 (centres undefined)
The INHIBITION of the first is lower: 38.67% for the first, 55.52% for the second.

First: CC1(C)CC(n2cc3nc(N4CCCC4)[nH]cc-3c2=O)CC(C)(C)N1
Second: Cc1c(C2CC(=O)Nc3c2cnn3C(C)C)cnn1C (centres undefined)
The INHIBITION of the first is higher: 6.2% for the first, -0.58% for the second.

Going from O=C(CCc1ccsc1)NS(=O)(=O)Cc1ccon1 to O=C(CCc1cccc(Cl)c1)NS(=O)(=O)Cc1ccon1, the INHIBITION rises from -6.64% to 41.05%.

Going from O=C(CCc1ccco1)NS(=O)(=O)Cc1ccon1 to CC(=O)N(C)CC(=O)Nc1ccc(C)cc1OCc1ccccc1, the INHIBITION falls from 50.59% to 50.03%.

Going from CCCNc1ccc(C(=O)NCCc2cccc(OC)c2)cn1 to CCOc1cccc(CNC(=O)c2cnn(CC)c2C(F)(F)F)c1, the INHIBITION rises from 19.09% to 40.97%.

First: CC(C)NC(=O)N1CCCCC1c1nnc2n1CCNC2 (centres undefined)
Second: CC(CN1CCOCC1)NC(=O)N1CCCC1 (centres undefined)
The INHIBITION of the first is lower: -15.93% for the first, 34.93% for the second.

Compared with CC(NC(=O)c1ccc(Cl)cc1)c1nnc(SCC(=O)O)n1C (centres undefined), C=Cc1ccc(C(=O)NC2CCCc3nc(N(C)C)ncc32)cc1 (centres undefined) is higher in INHIBITION: 4.37% for the first, 34.61% for the second.

First: Cc1c(CN2CCCC(O)C2)[nH]c2ccc(F)cc12 (centres undefined)
Second: Cc1c(CN2CC[C@@H](N3CCC(O)CC3)[C@H](O)C2)[nH]c2ccc(F)cc12
The INHIBITION of the first is lower: -1.51% for the first, 51.43% for the second.

Going from Cc1c(CN2CC[C@@H](N3CCC(O)CC3)[C@H](O)C2)[nH]c2ccc(Cl)cc12 to NC(=O)c1cc(C2CCCN(Cc3ccc4c(c3)OCCO4)C2)n[nH]1 (centres undefined), the INHIBITION rises from -31.36% to -16.03%.

First: Cc1nccc(-c2ccccc2)c1C(=O)N1CC[C@](C)(O)C(C)(C)C1
Second: CN1CCC2(CC1)CN(C(=O)c1cccnc1)Cc1ccccc12
The INHIBITION of the first is higher: 48.93% for the first, -19.51% for the second.

Compared with COC1COC2(CCN(Cc3ccc4ccccc4n3)CC2)C1 (centres undefined), CN1CCC2(CC1)CN(C(=O)c1ccncc1)Cc1ccccc12 is higher in INHIBITION: -0.18% for the first, 56.25% for the second.

First: CCn1ncc(C(=O)NCc2ccc(C)c(OC)c2)c1C(F)(F)F
Second: CCOc1cc(CNC(=O)c2cnn(CC)c2C(F)(F)F)ccn1
The INHIBITION of the first is higher: 55.52% for the first, -61.54% for the second.

First: Cc1cncc(C(=O)N2Cc3ccccc3C3(CCN(C)CC3)C2)c1
Second: Cc1cnc(N2CCC3(CC2)CN(c2ccsc2)C(=O)CO3)nc1
The INHIBITION of the first is higher: 5.28% for the first, -38.48% for the second.

First: CCc1nnc(C2Cc3ccccc3CN2Cc2cc(C)on2)o1 (centres undefined)
Second: CCc1nnc(C2Cc3ccccc3CN2Cc2cc(C)no2)o1 (centres undefined)
The INHIBITION of the first is lower: 33.9% for the first, 56.89% for the second.

First: Cc1cc(CN2Cc3ccccc3CC2c2nnc(C)o2)on1 (centres undefined)
Second: NC(=O)CN1CCCC1c1ccccc1Br (centres undefined)
The INHIBITION of the first is higher: 21.91% for the first, -43.18% for the second.

Going from Cc1ccoc1C(=O)N1C[C@@H](OCC2CC2)[C@H]2OCCC[C@H]21 to COc1cc(C)nc(N2CCN(C(=O)COCC3CC3)CC2)n1, the INHIBITION falls from 8.25% to 4.19%.

Going from CCc1nc(NC(=O)NCCc2cccc(C)n2)nn1C to CCCOc1cc(C)ccc1NC(=O)NCCNC(C)=O, the INHIBITION falls from 21.14% to -3.26%.

Compared with Cc1ccc(NC(=O)N(CCO)CCO)c(OCc2ccccc2)c1, CC(=O)NCCNC(=O)Nc1ccc(C)cc1OCc1ccccc1 is lower in INHIBITION: 68.73% for the first, 3.22% for the second.

First: CCCOc1cc(C)ccc1NC(=O)N(C)C
Second: CCOc1ccccc1NC(=O)N(CCO)Cc1ccsc1
The INHIBITION of the first is lower: -59.32% for the first, 38.66% for the second.

Compared with Cc1nc(C2CCCN2CC(=O)NCCOc2ccc(F)cc2)no1 (centres undefined), CNC(=O)CN1CCCC1c1ccccc1Br (centres undefined) is lower in INHIBITION: 20.57% for the first, 1.9% for the second.

Compared with Cc1nccn1CCCn1cncc1-c1ccc2c(c1)CCC(C)N2C (centres undefined), CCn1ccnc1CNCC1CCCN1c1cccnn1 (centres undefined) is higher in INHIBITION: 12.29% for the first, 39.92% for the second.

Compared with CC(C)(C)c1nc(CN2CCCC2Cn2cncn2)no1 (centres undefined), Cc1nn(C)cc1CCC(=O)N1CCCC(n2cncn2)C1 (centres undefined) is lower in INHIBITION: 45.83% for the first, 26.71% for the second.

Compared with COc1ccc(OC)c(C2c3c(n[nH]c3C)N=C3COC(=O)C32)c1 (centres undefined), COc1cccc(C2c3c(n[nH]c3C)N=C3COC(=O)C32)c1OC (centres undefined) is lower in INHIBITION: 26.14% for the first, -35.07% for the second.

Going from COc1cccc(C2c3c(n[nH]c3C)N=C3COC(=O)C32)c1O (centres undefined) to COc1c[nH]c(C(=O)Nc2nc(C)cs2)cc1=O, the INHIBITION rises from 63.46% to 79.68%.

First: CNC(=O)CCN1CCCC1c1ccccc1Br (centres undefined)
Second: Cc1cc(NC(=O)CN(C)CC2CCCN2c2cccnn2)n(C)n1 (centres undefined)
The INHIBITION of the first is higher: 51.76% for the first, 51.03% for the second.

Compared with CCOC(=O)Cc1csc(NC(=O)c2cc(=O)c(OC)c[nH]2)n1, COc1c[nH]c(C(=O)Nc2nc(C(C)(C)C)cs2)cc1=O is higher in INHIBITION: -5.51% for the first, 34.71% for the second.

Compared with O=C(CSc1nnc(N2CCOCC2)s1)NCc1cccs1, Cc1csc(N2CCN(C(=O)Cc3cccs3)CC2)n1 is lower in INHIBITION: 44.98% for the first, 6.07% for the second.

First: COc1cc(C)nc(N2CCN(C(=O)COCC(F)(F)F)CC2)n1
Second: COc1ccnc(N2CCN(C(=O)COCC(F)(F)F)CC2)n1
The INHIBITION of the first is higher: 51.21% for the first, 4.19% for the second.

Going from CCOc1cc(C)nc(N2CCN(C(=O)c3cn[nH]c3CC)CC2)n1 to CCc1[nH]ncc1C(=O)N1CCN(c2nc(C)cc(OC)n2)CC1, the INHIBITION rises from 38.76% to 51.83%.

Going from CCc1[nH]ncc1C(=O)N1CCN(c2nccc(OC)n2)CC1 to COc1ccc(CC(=O)N2CCCCC2Cn2cccn2)cc1OC (centres undefined), the INHIBITION rises from -85.11% to -40.17%.

Going from Cc1ccnn1CCCNC(=O)C1CCN(S(C)(=O)=O)CC1 to Cc1csc(NC(=O)CN(C)CC2CCCN2c2cccnn2)n1 (centres undefined), the INHIBITION rises from -11.34% to 9.17%.

Compared with CC(C)(C)C(O)CN1CCN(Cc2cccc(C#N)c2)CC1 (centres undefined), CN1CCN(c2ccccc2NC(=O)NCCc2ccccc2)CC1 is lower in INHIBITION: -4.89% for the first, -10% for the second.

Compared with CC(C)n1c(=O)[nH]c2cn(-c3ccc(Br)cc3)c(=O)n21, CN(CC(=O)Nc1ccncc1)CC1CCCN1c1cccnn1 (centres undefined) is lower in INHIBITION: 22.07% for the first, -22.08% for the second.

Cc1cnc(CN(C)CC2CCCN2c2cccnn2)cn1 (centres undefined) gave an INHIBITION of 47.72%.
